{"source": "PubChem BioAssay AID2241", "about": "(Broad Institute, 2010)", "note": "The whole screen tested about 21,000 compounds, of which about 110 (0.52%) were called active.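 Rule for the calls: active = most replicate scores above 10, or exactly half above 10 with mean activity above 10; inconclusive = mean activity below 10 while half the replicates exceed 10; inactive = most replicate scores below 10.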 The list comes from a sample in which actives are over-represented; it also holds similar structures and randomly drawn compounds."}
{"test": "caspase activation in A1-primed MEFs – cell-based, CaspaseGlo luminescence, A1 inhibitor project, primary screen (AID 2241);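 note: effector caspase 3 and 7 activity cleaving a DEVD luciferin substrate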", "conditions": "MEF A1-2A-BIM cells, caspase-Glo luminescence, 3 h; active compounds read high; percent of clofoctol signal, DMSO as zero; concentration not given here"}
{"smiles": "O=C(Nc1ccc(S(=O)(=O)Nc2nccs2)cc1)N1c2ccccc2Sc2ccccc21", "caspase activation": "0.0197% (inactive)"}
{"smiles": "Cc1ccc(S(=O)(=O)N(CC(=O)Nc2cccnc2)c2cc(C)cc(C)c2)cc1", "caspase activation": "0.203% (inactive)"}
{"smiles": "N#CCNC(=O)CN1C(=O)c2ccccc2C1=O", "caspase activation": "0.74% (inactive)"}
{"smiles": "COc1cc(SC)ccc1C(=O)N(C)c1ccccc1", "caspase activation": "-0.443% (inactive)"}
{"smiles": "COc1cc(OC)cc(C(=O)N2CCN=C2c2ccccc2)c1", "caspase activation": "0.196% (inactive)"}
{"smiles": "C[C@H](CO)N1C[C@H](C)[C@H](CN(C)Cc2ccc(-c3ccccc3)cc2)Oc2ccc(NS(=O)(=O)c3ccccc3)cc2C1=O", "caspase activation": "0.241% (inactive)"}
{"smiles": "Cc1ccccc1N(C)S(=O)(=O)c1ccc2[nH]cc(C(=O)NCCC(C)C)c(=O)c2c1", "caspase activation": "0.114% (inactive)"}
{"smiles": "O=C1CCCCC1C(=O)c1ccccc1", "note": "(configuration not stated)", "caspase activation": "-0.0515% (inactive)"}
{"smiles": "O=C(Nc1cccc(-c2nc3ccccc3o2)c1)c1cccc(OCc2ccccc2)c1", "caspase activation": "34% (active)"}
{"smiles": "COc1ccc(NC(=O)Nc2ccc3c(c2)C(=O)N([C@@H](C)CO)C[C@H](C)[C@@H](CN(C)Cc2ccc4c(c2)OCO4)O3)cc1", "caspase activation": "0.747% (inactive)"}
{"smiles": "O=C(O)CCCC=C(c1ccccc1)c1ccccc1", "caspase activation": "-0.527% (inactive)"}
{"smiles": "C[C@H]1CN([C@@H](C)CO)C(=O)c2cc(NC(=O)Nc3ccccc3)ccc2O[C@H]1CN(C)C(=O)Nc1ccc(F)cc1", "caspase activation": "0.365% (inactive)"}
{"smiles": "COC(=O)C1=C(C)Nc2c(c(=O)n(C)c(=O)n2C)C1c1cccc(OCc2ccccc2)c1", "note": "(configuration not stated)", "caspase activation": "0.0517% (inactive)"}
{"smiles": "C[C@@H]1CN([C@@H](C)CO)C(=O)c2cc(NC(=O)Cc3ccccc3)ccc2O[C@@H]1CN(C)S(=O)(=O)c1ccccc1", "caspase activation": "0.193% (inactive)"}
{"smiles": "CCOC(=O)c1cc(CC)sc1/N=C/C1C(=O)c2ccccc2C1=O", "caspase activation": "0.959% (inactive)"}
{"smiles": "COc1ccc(S(=O)(=O)N(C)C[C@@H]2Oc3ccc(NC(=O)Nc4c(C)noc4C)cc3C(=O)N([C@H](C)CO)C[C@@H]2C)cc1", "caspase activation": "-0.0515% (inactive)"}
{"smiles": "C=CCn1c(SC)nnc1-c1ccc(OC)c(OC)c1", "caspase activation": "0.905% (inactive)"}
{"smiles": "Cc1ccc2c(c1)N(CCCC(=O)N1CCCCC1)C(=O)CO2", "caspase activation": "-0.335% (inactive)"}
{"smiles": "O=C(COc1ccccc1)NCCc1nc2ccccc2n1Cc1ccccc1", "caspase activation": "0.301% (inactive)"}
{"smiles": "COc1ccc(S(=O)(=O)Nc2ccc3c(c2)C(=O)N([C@@H](C)CO)C[C@H](C)[C@H](CN(C)Cc2ccc(C(=O)O)cc2)O3)cc1", "caspase activation": "0.618% (inactive)"}
{"smiles": "CCOC(=O)C1CCC(CN(Cc2ccccc2)S(=O)(=O)c2ccc(F)c(C)c2)CC1", "note": "(configuration not stated)", "caspase activation": "0.544% (inactive)"}
{"smiles": "Cc1ccc(-c2nn(C(C)(C)C)c3ncnc(N)c23)cc1", "caspase activation": "11.3% (active)"}
{"smiles": "CCOC(=O)c1cc(-c2ccccc2)n(-c2ccccc2C)n1", "caspase activation": "-0.391% (inactive)"}
{"smiles": "O=C(NCc1ccc2c(c1)OCO2)c1ccc(Cl)cc1", "caspase activation": "-0.323% (inactive)"}
{"smiles": "C/C=C1\\CC(C)(CC)C(C#N)(C#N)C(N)=C1C#N", "note": "(configuration not stated)", "caspase activation": "-1.08% (inactive)"}
{"smiles": "C=CCn1cc(C=C2C(=O)N(C)C(=S)N(C)C2=O)c2ccccc21", "caspase activation": "1.19% (inactive)"}
{"smiles": "O=c1c2ccccc2nc(SCc2cccc(F)c2)n1C1CC1", "caspase activation": "-0.676% (inactive)"}
{"smiles": "O=C(CCn1c(=S)[nH]c2cc3c(cc2c1=O)OCO3)NC1CCCC1", "caspase activation": "-1.11% (inactive)"}
{"smiles": "Cc1ccc(S(=O)(=O)c2no[n+]([O-])c2S(=O)(=O)c2ccc(C)cc2)cc1", "caspase activation": "-3.56% (inactive)"}
{"smiles": "C[C@@H]1CN([C@H](C)CO)C(=O)c2cc(NC(=O)Cc3cn(C)c4ccccc34)ccc2O[C@@H]1CN(C)S(=O)(=O)c1cccs1", "caspase activation": "-0.00537% (inactive)"}
{"smiles": "C[C@H](CO)N1C[C@H](C)[C@H](CN(C)S(=O)(=O)c2cn(C)cn2)Oc2ccc(NS(=O)(=O)c3ccccc3)cc2C1=O", "caspase activation": "0.0901% (inactive)"}
{"smiles": "C[C@@H]1CN([C@H](C)CO)C(=O)c2cc(NS(=O)(=O)c3ccc(F)cc3)ccc2O[C@@H]1CN(C)C(=O)Nc1cccc2ccccc12", "caspase activation": "-0.274% (inactive)"}
{"smiles": "Cc1ccccc1-n1c(-c2ccc(Br)cc2)n[nH]c1=S", "caspase activation": "-0.035% (inactive)"}
{"smiles": "O=C(Sc1ccc(Oc2ccc(SC(=O)c3ccco3)cc2)cc1)c1ccco1", "caspase activation": "1.99% (inactive)"}
{"smiles": "Cc1nn(C(C)C(=O)NC2CCCCCC2)c(=O)c2cc3occc3n12", "note": "(configuration not stated)", "caspase activation": "0.379% (inactive)"}
{"smiles": "C[C@H](CO)N1C[C@H](C)[C@H](CN(C)S(=O)(=O)c2cccs2)Oc2ccc(NS(=O)(=O)c3ccccc3)cc2C1=O", "caspase activation": "-0.0772% (inactive)"}
{"smiles": "Cc1ccc(S(=O)(=O)Nc2ccc3c(c2)C(=O)N([C@@H](C)CO)C[C@H](C)[C@@H](CN(C)Cc2ccc4c(c2)OCO4)O3)cc1", "caspase activation": "-0.498% (inactive)"}
{"smiles": "O=C(CC1N=C2c3ccccc3N=C(SCc3ccccc3F)N2C1=O)NC1CCCCC1", "note": "(configuration not stated)", "caspase activation": "-0.498% (inactive)"}
{"smiles": "C[C@@H]1CN([C@@H](C)CO)C(=O)c2cc(NS(=O)(=O)c3ccccc3)ccc2O[C@H]1CN(C)CC1CC1", "caspase activation": "-0.166% (inactive)"}
{"smiles": "O=C(CC(=O)c1ccccc1O)c1ccccc1", "caspase activation": "-2.59% (inactive)"}
{"smiles": "Cc1ccccc1N=C(N)N=C(N)N", "caspase activation": "0.116% (inactive)"}
{"smiles": "O=C(Cc1ccccc1)N1CCCc2ccccc21", "caspase activation": "1.12% (inactive)"}
{"smiles": "Cc1ccc(-n2c(C)cc(C=C3C(=O)c4ccccc4C3=O)c2C)cc1", "caspase activation": "-6.47% (inactive)"}
{"smiles": "CC(C)[C@H](CO)Nc1nc(Nc2cc(N)cc(Cl)c2)c2ncn(C(C)C)c2n1", "caspase activation": "13.9% (active)"}
{"smiles": "OCCN1N=C2c3ccccc3CCC2C1c1ccccc1Cl", "note": "(configuration not stated)", "caspase activation": "0.231% (inactive)"}
{"smiles": "COc1ccc(OC)c2c(C)cc(=O)[nH]c12", "caspase activation": "0.675% (inactive)"}
{"smiles": "CC(C(=O)NC1CCCC1)n1c2ccccc2c2cnn(C)c(=O)c21", "note": "(configuration not stated)", "caspase activation": "-0.382% (inactive)"}
{"smiles": "O=C(Nc1cccc(-c2nc3ccccc3o2)c1)c1ccc(Br)cc1", "caspase activation": "14.9% (active)"}
{"smiles": "O=C(NCc1ccccc1Cl)C1=CSCCO1", "caspase activation": "-0.087% (inactive)"}
{"smiles": "CCOC(=O)c1cc(=O)c2ccc(OCc3ccccc3)cc2o1", "caspase activation": "-1.74% (inactive)"}
{"smiles": "CCN(CCCn1c(=S)[nH]c2cc3c(cc2c1=O)OCO3)c1cccc(C)c1", "caspase activation": "0.124% (inactive)"}
{"smiles": "CN(CCOC(=O)C1c2ccccc2Oc2ccccc21)Cc1ccccc1", "caspase activation": "1.21% (inactive)"}
